In all, about 33,000 sequences were measured (“e-score”: median about -0.05, highest 2% from about 0.38 on). This excerpt belongs to a sample that is enriched for the highest values.
Target: T1, SIX1-Q177R homeodomain (human, UniProt Q15475 108-198, Q177R)
T1 sequence: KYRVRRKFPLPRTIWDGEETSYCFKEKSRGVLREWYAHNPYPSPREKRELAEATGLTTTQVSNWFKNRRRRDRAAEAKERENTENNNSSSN
Assay: universal protein binding microarray; Universal all-10-mer PBM (8x60K, AMADID 030236), 300 nM GST-tagged protein, Alexa Fluor 488 anti-GST; buffer, salt, pH and temperature not stated (as in Berger); high values mean tight binding
Conditions: protein: ivt; tags: N-terminal GST; dsDNA, one strand shown
How it was run: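 Homeodomains carrying a GST tag were produced by in vitro transcription/translation, then quantified by anti-GST western blot against a recombinant GST standard curve. Duplicate applications at 300 nM final concentration were made to universal 'all 10-mer' protein binding microarrays in 8×60K format. The Universal PBM Analysis Suite was used to express binding as 8-mer E-scores.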

Sequence	binding signal
CCACACAC	0.271 ± 0.0195 E-score
ACACGATG	0.3915 ± 0.00105 E-score
CCCGTCTC	0.239 ± 0.00285 E-score
ACTCCCCG	0.191 ± 0.00694 E-score
CACCCCGC	0.337 ± 0.0136 E-score
ACTCCTGC	0.158 ± 0.00297 E-score
CTGGACAC	0.406 ± 0.0173 E-score
ACTTGCAC	0.175 ± 0.00796 E-score
GGTCCACA	0.17 ± 0.0089 E-score
GTGTACAA	0.4291 ± 0.00333 E-score
CGTGTTAC	0.408 ± 0.00576 E-score
CCCCACGA	0.1526 ± 0.000735 E-score
GCAGACAC	0.352 ± 0.0222 E-score
ACGCCGCC	0.153 ± 0.0249 E-score
CGGTGCCA	0.19 ± 0.0233 E-score
ATAAACAC	0.365 ± 0.0198 E-score
CCCCAACA	0.278 ± 0.00752 E-score
GACTCCTC	0.166 ± 0.0214 E-score
AGTACAAG	0.205 ± 0.0236 E-score
AATTTACA	0.182 ± 0.0161 E-score
ACGCACGA	0.277 ± 0.005 E-score
CACACCCC	0.402 ± 0.0285 E-score
AAGAACAC	0.423 ± 0.0082 E-score
CACCGCAC	0.333 ± 0.0118 E-score

Sequence	binding signal
TAGTTACA	0.249 ± 0.0533 E-score
CTATTTAC	0.1742 ± 0.000191 E-score
GACACCCA	0.479 ± 0.00732 E-score
GACACAAA	0.224 ± 0.11 E-score
ACCCCTAA	0.183 ± 0.0117 E-score
GTGTCTGA	0.364 ± 0.022 E-score
GTATCATA	0.29 ± 0.00996 E-score
CATGACCC	0.218 ± 0.0214 E-score
CGACGCGA	0.151 ± 0.0242 E-score
CACGCGAG	0.27 ± 0.0228 E-score
CACCAAGG	0.265 ± 0.0125 E-score
CGCGACCC	0.169 ± 0.0418 E-score
CAACACCG	0.46689 ± 0.000212 E-score
CACACCAG	0.416 ± 0.029 E-score
AGGTGTTC	0.457 ± 0.00831 E-score
CGGGTTAC	0.159 ± 0.0432 E-score
CCTTTACA	0.242 ± 0.0698 E-score
GGAACACC	0.4735 ± 0.00301 E-score
CCCCACAG	0.172 ± 0.025 E-score
AACACTGT	0.3445 ± 0.00205 E-score
CCCGCACA	0.228 ± 0.0266 E-score
ACGCCCAC	0.208 ± 0.00669 E-score
ACACTTTG	0.31 ± 0.0292 E-score
CGGTGTAA	0.481 ± 0.0071 E-score

Sequence	binding signal
TGAACACA	0.173 ± 0.0727 E-score
CCACCCCC	0.209 ± 0.0542 E-score
AGACACGA	0.369 ± 0.0153 E-score
CACCTGTA	0.232 ± 0.0126 E-score
CCACCCGG	0.201 ± 0.0191 E-score
GGGTCATA	0.237 ± 0.0329 E-score
GTGTCCTA	0.4 ± 0.0124 E-score
GACGGTGC	0.175 ± 0.00182 E-score
ACTCCATA	0.2012 ± 0.000827 E-score
ACACTAGG	0.381 ± 0.0153 E-score
AGGGGTCA	0.28 ± 0.00906 E-score
GTGTCAGA	0.4533 ± 0.00139 E-score
ACCCTTTC	0.194 ± 0.0513 E-score
GATGACCC	0.211 ± 0.0466 E-score
ATCCCCCA	0.24 ± 0.0099 E-score
CACGAGAC	0.154 ± 0.0312 E-score
GCCGATCC	0.19 ± 0.00748 E-score
CGTGCACG	0.17 ± 0.0561 E-score
ACTCTACA	0.296 ± 0.00689 E-score
GAGTGTTA	0.407 ± 0.0179 E-score
AAGGTGTG	0.369 ± 0.0137 E-score
ATGCACCC	0.19 ± 0.0233 E-score
AACACCTC	0.456 ± 0.0111 E-score
CACCCGTC	0.338 ± 0.01 E-score

Sequence	binding signal
AAGTGTAA	0.4 ± 0.0567 E-score
AACCCCGG	0.2652 ± 0.00233 E-score
GTCGTGCA	0.181 ± 0.0113 E-score
AAGTGTTC	0.285 ± 0.0294 E-score
CACTACTC	0.21 ± 0.00852 E-score
CACGTGCG	0.171 ± 0.0176 E-score
CCCACCCG	0.194 ± 0.0228 E-score
CACCTCGA	0.217 ± 0.0155 E-score
CACTAGGG	0.201 ± 0.0297 E-score
AAGTGTTA	0.393 ± 0.0449 E-score
ACGCCCCC	0.19 ± 0.00645 E-score
AGCCCGGG	0.157 ± 0.00865 E-score
ACACAATC	0.178 ± 0.0434 E-score
TACCAACA	0.167 ± 0.0345 E-score
AACGTGTA	0.353 ± 0.0523 E-score
CACATTTC	0.186 ± 0.0176 E-score
CCTGTGTC	0.229 ± 0.0614 E-score
GACTCCTA	0.2147 ± 0.000728 E-score
CACCACTA	0.3486 ± 0.00204 E-score
GTAGTGAC	0.26 ± 0.0183 E-score
CCCGTGAC	0.155 ± 0.00256 E-score
AGTGTGCA	0.185 ± 0.00583 E-score
